# ELG1 genotoxic – genotoxicity induction in ELG1-luciferase HEK293T cells; 330,000 compounds, 1.3% hits; Potency, µM (titrated, usually from 46 µM), for inactives: top-dose activity change, positive = activation, actives largely listed as activators; AID 504466; HEK293T ELG1-luciferase reporter, luminescence, 16 h; also: % of control where 0% means no effect; nearly all actives have a fitted effect of over 60% in size
#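 Quantitative HTS format in 1536-well plates. HEK293T ELG1-luciferase reporter cells receive test compound and are incubated 16 hr at 37 °C, 5% CO2; ONE-Glo added, 30 min room temperature, then luminescence read.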
# FLuc counter – inhibits or activates purified firefly luciferase, miR-21 counter-screen | Potency, µM (highest dose often 57.5 µM), for inactives: at the highest dose activity change, negative = inhibition, most hits filed as inhibitors | purified FLuc, Km substrates, luminescence inhibition | P08659 | AID 588342 | 360,000 compounds, 6.9% hits;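 also: plate controls were vehicle for no effect and reference inhibitor for full effect; nearly all actives have a fitted effect of over 55% in size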
# Target sequence (P08659 whole entry, looked up): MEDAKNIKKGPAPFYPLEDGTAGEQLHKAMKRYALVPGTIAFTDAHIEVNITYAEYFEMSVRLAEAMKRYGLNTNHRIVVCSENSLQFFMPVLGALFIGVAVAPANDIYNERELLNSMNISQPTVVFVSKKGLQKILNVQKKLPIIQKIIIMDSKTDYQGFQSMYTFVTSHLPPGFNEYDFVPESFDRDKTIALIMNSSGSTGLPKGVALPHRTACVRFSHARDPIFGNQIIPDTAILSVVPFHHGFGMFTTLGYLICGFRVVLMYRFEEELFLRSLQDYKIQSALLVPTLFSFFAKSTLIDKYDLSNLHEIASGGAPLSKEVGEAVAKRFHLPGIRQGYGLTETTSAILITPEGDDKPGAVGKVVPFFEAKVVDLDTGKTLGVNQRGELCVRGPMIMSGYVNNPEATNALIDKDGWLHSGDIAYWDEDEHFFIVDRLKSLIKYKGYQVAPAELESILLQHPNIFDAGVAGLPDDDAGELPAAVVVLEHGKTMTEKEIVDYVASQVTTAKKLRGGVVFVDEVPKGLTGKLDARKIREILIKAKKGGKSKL
#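 Purified P. pyralis luciferase (10nM final) with 10uM D-luciferin and 10uM ATP (Km levels) in 50mM Tris acetate pH 7.5, 10mM Mg acetate, 0.01% Tween-20, 0.05% BSA; qHTS 6-point titration, ~60 µM downward; luminescence read.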
# SMN2 splice up – increases expression of the SMN2 splice variant | HEK293 SMN2-luciferase splicing reporter, luminescence, 30-36 h | Potency, µM (doses to about 46.1 µM), without a hit: top-dose activity change, positive = activation, hits mostly activators | 210,000 compounds, 2.8% hits | AID 1458; also: % of control where 0% means no effect; nearly all actives have a fitted effect of over 55% in size
#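 HEK293 cells carry an SMN2 minigene-luciferase reporter in which exon 7 inclusion puts luciferase in frame. Cells were seeded at 2000 cells/well, attached for 10-12 hours, then exposed to compounds for 30-36 hours at 37C before ONE-Glo luminescence.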
# Rab9 promoter act – Rab9 promoter activation. Huh7 Rab9 promoter-luciferase reporter, luminescence, 24 h. 320,000 compounds, 2.8% hits. AID 485297. Potency, µM (titrated, usually from 9.22 µM), inactives show at the highest dose activation, negative = inhibition, most hits filed as activators; also: % of control where 0% means no effect; nearly all actives have a fitted effect of over 60% in size
#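 Using Huh7 cells stably transfected with Rab9 promoter–luciferase, compounds were incubated 24 h at 37 °C, 5% CO2; luciferase luminescence was read 10 min after reagent addition.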
# ELG1 repair inh – inhibitors of ELG1-dependent DNA repair in HEK293T cells. HEK293T ELG1-luciferase reporter, luminescence, 16 h; DNA damage induced by 5-fluorouridine. 330,000 compounds, 2.3% hits. Potency, µM (titrated, usually from 46.1 µM), without a hit: top-dose activity change, negative = inhibition, hits mostly inhibitors. AID 504467; also: % is scaled to controls: 0 for no effect and ±100 for the full control effect; nearly all actives have a fitted effect of over 55% in size
#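 Luminescence from the luciferase reporter, measured 30 min after ONE-Glo reagent at room temperature, was the read-out. Beforehand, 2,000 cells per well were exposed for 16 hr at 37 °C to 5-fluorouridine together with compound or vehicle.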
# NPC1 promoter act – NPC1 promoter activation | 320,000 compounds, 2.4% hits | Potency, µM (highest dose often 9.22 µM), for the others: top-dose activation, actives largely listed as activators | Huh7 NPC1 promoter luciferase reporter, 24 h; also: % of control where 0% means no effect; nearly all actives have a fitted effect of over 60% in size
#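 Compounds in DMSO were transferred onto Huh7 NPC1-luciferase reporter cells pre-incubated 2 h; after 24 h at 37 °C, Amplite reagent was dispensed and luminescence recorded 10 min later.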
# Active calls of the source: *; ? = inconclusive; . = no result shown; ! = not active in a repeat; [ ] = remark or other dose. Rows were chosen to be rich in hits. Some 9.4% of all compounds tested hit in one or more screens of this group. Calls follow the shape of the dose curve; as a rule, active = well fitted curve in the direction sought with a large enough effect; inconclusive = small, poorly fitted or top-dose-only effect, or another doubt; inactive = no such curve, though single readings can be large; an effect the other way counts as inactive or inconclusive. Potency is read from the fitted curve at half-maximal effect.
SMILES,ELG1 genotoxic,FLuc counter,SMN2 splice up,Rab9 promoter act,ELG1 repair inh,NPC1 promoter act
CCOC(=O)c1ccc(CN(Cc2ccc(F)cc2)S(=O)(=O)c2ccc(F)c(C(=O)Nc3cc(Cl)ccc3OC)c2)cc1,.,3%,.,.,.,.
COc1ccccc1CC1CC(=O)N(c2cccc(Cl)c2C)C1=O (stereo unspecified),0%,-1%,.,-3%,0%,-6%
CCCCSCCCNC(=O)c1cn(CC)c2ccc(S(=O)(=O)N(C)C3CCCCC3)cc2c1=O,.,-18%,-4%,.,.,.
CN(C)c1ccc(/C=N/NC(=S)NCc2ccccc2)cc1,-4%,?,-10%,-3%,13%,10%
Cc1ccc(CN=c2c([N+](=O)[O-])nn(-c3ccc4c(c3)OCCO4)n2O)cc1,?,12µM*,.,?,?,?
COc1ccccc1Nc1nc(N)nc(-c2cc3ccccc3o2)n1,?,?,?,27%,0%,10%
COc1cccc(/C=N/NC(=O)Cn2cnc3c2c(=O)n(C)c(=O)n3C)c1,0%,-3%,.,0%,-13%,-1%
O=C(/C=C/Nc1cccc(C(F)(F)F)c1)c1ccco1,?,11µM*,?,?,?,21%
CCc1sc(C(=O)Nc2nccs2)cc1C,?,1.3µM*,.,3.2µM*,?,3.5µM*
Cc1ccc2c(c1)c1c(c(=O)n(-c3cccc(Cl)c3)c(=O)n1CC(=O)N1CCCC1)n2C,.,-7%,.,.,.,.
CCOc1ccc(C2=Nc3ccccc3C(c3ccc(N4CCOCC4)cc3)=NN2)cc1,10%,?,?,2.8µM*,?,?
Cc1ccc2oc3c(c(=O)c2c1)C(c1ccc(O)cc1)N(c1nc(C)c(C)s1)C3=O (stereo unspecified),.,-2%,4%,.,.,.
CCOc1ccc(CCNC(=O)CSc2nc3ccccc3nc2Cc2ccc(C)cc2)cc1OCC,.,-2%,-3%,.,.,.
COc1cccc(-c2nn(C)c3sc(C(=O)N4CCOCC4)cc23)c1,-2%,-10%,15%,-1%,18µM*,1%
O=C(Nc1ccc([N+](=O)[O-])cc1Cl)c1cc(Cl)ccc1O,?,0.21µM*,25µM*!,0.1µM*,?,0.065µM*
Cc1cc(/C=N\O)c(C)n1-c1ccncc1,2%,0%,17%,3%,0%,-2%
Cc1cccc(-c2cc(C(=O)N3CCCc4ccccc43)c3ccccc3n2)c1,1%,12µM*,.,2%,7.3µM*,0%
COc1ccc(NC(=O)c2nc3ccccc3s2)cc1,1.3µM*,1.1µM*,?,1.6µM*,?,3.5µM*
O=C(Nc1cccnc1)Nc1cccc([N+](=O)[O-])c1,-8%,-18%,.,5%,-11%,11%
COc1cccc(-c2oc3ccc(C)cc3c(=O)c2O)c1,.,2.7µM*,10µM*,.,.,.
CCOC(=O)c1c(Nc2ccccc2OCCOC)n[nH]c1C,-9%,7%,.,-1%,21µM*,2%
CCc1cccc(NC(=O)CN(C)S(=O)(=O)c2ccc3c(c2)CCCN3C(C)=O)c1,.,2%,.,.,.,.
O=[N+]([O-])c1cccc(-c2nc(-c3cccs3)c(-c3cccs3)[nH]2)c1,-4%,-9%,-60%,3%,?,2%
C(=C/c1nccc2c1[nH]c1ccccc12)/c1ccc2c(c1)OCO2,?,3µM*,11%,27%,?,?
COc1ccc(-c2onc(C)c2C)cc1S(=O)(=O)NCc1ccc(C)o1,.,-9%,.,.,.,.
SMILES,ELG1 genotoxic,FLuc counter,SMN2 splice up,Rab9 promoter act,ELG1 repair inh,NPC1 promoter act
COc1ccc(NC(=O)CN2C(=O)COc3ccc(S(=O)(=O)Nc4ccccc4)cc32)cc1,.,-3%,.,.,.,.
Cn1nccc1C(=O)Nc1ccn(C23CC4CC(CC(C4)C2)C3)n1,?,27µM*,-56%,-2%,13%,7%
CCCOc1ccc(NC(=O)c2cc3cc(C)ccc3[nH]2)cc1,10%,-9%,.,?,14%,1.8µM*
O=[N+]([O-])c1cc2c(cc1CN1CCN(c3ccccc3)CC1)OCO2,9%,?,.,18%,?,20%
N#C/C(=C\c1ccc(-c2cccc([N+](=O)[O-])c2)o1)c1nnc(N2CCOCC2)n1-c1ccccc1,-22%,-5%,-37%,-2%,5.8µM*,-7%
O=C(Cn1ccc2ccccc2c1=O)NCC(=O)N1CCCCC1,3%,0%,.,8%,16%,-2%
Cc1ccc(NC(=O)c2ncoc2-c2ccco2)cc1Cl,.,11µM*,.,.,.,.
COc1ccc(C(=O)Nc2cccc(/C=C(\CCC(=O)O)c3nc4ccccc4s3)c2)cc1,0%,9.5µM*,.,?,?,3.2µM*
CC(C)(C)c1ccc(C(=O)N/C(N)=N/c2nc3ccccc3o2)cc1,-6%,?,-54%,-13%,-16%,-3%
COc1ccc(CC(=O)Nc2ccc(-c3cn4ccccc4n3)cc2)cc1,?,3.4µM*,?,3.2µM*,?,?
Cc1nn(-c2ccc(F)cc2)c(-n2cccc2)c1C(=O)NCCCN1CCN(c2cccc(Cl)c2)CC1,.,-13%,.,.,.,.
Cc1cc(C(=O)OCC(N)=O)c(C)n1-c1ccccc1,16%,?,?,17%,?,16%
CCc1c(C(=O)NC2CCCc3ccccc32)[nH]c(C)c1C(C)=O (stereo unspecified),-9%,-2%,.,0%,?,-1%
Cc1[nH]nc(-c2ccc(O)cc2O)c1-c1nc2ccccc2s1,19%,-13%,-20%,0%,-9%,0%
CN1CCC(N(C)C(=O)c2cc(=O)c3ccccc3o2)CC1,-1%,-2%,-8%,-1%,-5%,19%
COc1cccc(-c2nn(C)c3sc(C(=O)NCc4ccc(OC)cc4OC)cc23)c1,.,-9%,-15%,.,.,.
Cc1ccc(S(=O)(=O)N2CCC(=O)N(C(COCc3cccc(C(F)(F)F)c3)C(C)C)CC2)cc1 (stereo unspecified),-2%,-1%,-23%,-5%,-28%,-5%
CCOC(=O)c1cc(-c2ccc(OC)cc2)n(CCC(=O)NCCc2ccc(OCC)c(OCC)c2)c1C,.,-1%,.,.,.,.
O=C(CSc1nc2ccccc2[nH]1)c1ccc2c(c1)OCO2,13µM*,12µM*,7%,1.4µM*,?,?
CCOc1ccc(NC(=O)COc2ccccc2)c([N+](=O)[O-])c1,?,3µM*,?,3.5µM*,?,?

# Source: PubChem (National Center for Advancing Translational Sciences (NCATS))
